Compounds without any hit were thinned out: in the full panel of roughly 79,000, 15% have a hit. Activity calls are given as the source filed them. Rule as the data show it: active = growth inhibition above about 70%; inactive = the rest.
How the values were obtained:
[1] = NCI Yeast Anticancer Drug Screen. Data for the rad50 strain (AID 155);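 also: 0% = growth of vehicle-only cultures of the same strain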; details: S. cerevisiae rad50 strain growth inhibition, stronger effect = higher value
In short: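 Yeast carrying a defined DNA repair defect were exposed to test compounds, and growth was compared with vehicle-treated controls to give percent inhibition.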

[2] = NCI Yeast Anticancer Drug Screen. Data for the mec2-1 strain (AID 157); details: S. cerevisiae mec2-1 strain, stronger effect = higher value
In short: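 Readout is yeast growth inhibition, normalised to vehicle-treated controls, in the mec2-1 strain exposed to compound.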

[3] = NCI Yeast Anticancer Drug Screen. Data for the sgs1 mgt1 strain (AID 161);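 also: 0% = growth of cultures given vehicle only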; details: S. cerevisiae sgs1 mgt1 strain, stronger effect = higher value
In short: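 Compounds are added to genetically altered yeast, and growth is compared with cultures given vehicle alone to give percent inhibition.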

[4] = NCI Yeast Anticancer Drug Screen. Data for the cln2 rad14 strain (AID 165);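 also: 0% = growth equal to vehicle treated cultures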; details: S. cerevisiae cln2 rad14 strain, stronger effect = higher value
In short: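 Relative to vehicle controls, growth inhibition of compound-treated cln2 rad14 yeast was recorded.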

[5] = NCI Yeast Anticancer Drug Screen. Data for the bub3 strain (AID 167); details: S. cerevisiae bub3 mutant strain, stronger effect = higher value
In short: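 Compounds were applied to a genetically altered yeast strain carrying a cell-cycle control defect. Growth inhibition was scored against vehicle-treated controls.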

[6] = NCI Yeast Anticancer Drug Screen. Data for the mlh1 rad18 strain (AID 175); details: S. cerevisiae mlh1 rad18 strain growth inhibition, stronger effect = higher value
In short: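 Test agents were incubated with a yeast strain of defined genotype (DNA damage repair defect). Inhibition of growth was derived by comparison with vehicle-exposed cultures.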

[7] = at 5.0 µM (retest, dose inferred, filed as 0.5)
[8] = at 50.0 µM (retest, dose inferred, filed as 5.0)

SMILES	growth inhibition [1, 7]	growth inhibition [1, 8]	growth inhibition ([1]; at 50.0 µM)	growth inhibition [2, 7]	growth inhibition [2, 8]	growth inhibition ([2]; at 50.0 µM)	growth inhibition [3, 7]	growth inhibition [3, 8]	growth inhibition ([3]; at 50.0 µM)	growth inhibition [4, 7]	growth inhibition [4, 8]	growth inhibition ([4]; at 50.0 µM)	growth inhibition [5, 7]	growth inhibition [5, 8]	growth inhibition ([5]; at 50.0 µM)	growth inhibition [6, 7]	growth inhibition [6, 8]	growth inhibition ([6]; at 50.0 µM)
O=[N+]([O-])C=C(c1ccccc1)c1ccccc1	-23% (inactive)	93% (active)	96.8% (active)	-12% (inactive)	89% (active)	87.8% (active)	7% (inactive)	86% (active)	77.8% (active)	-20% (inactive)	63% (inactive)	76.8% (active)	-1% (inactive)	90% (active)	88% (active)	-12% (inactive)	94% (active)	93.2% (active)
O=C1C=CC(O)=CC1=P(c1ccccc1)(c1ccccc1)c1ccccc1	2% (inactive)	11% (inactive)	48.1% (inactive)	-1% (inactive)	6% (inactive)	-8.55% (inactive)	-1% (inactive)	2% (inactive)	47.5% (inactive)	-2% (inactive)	-3% (inactive)	7.4% (inactive)	-4% (inactive)	2% (inactive)	25.9% (inactive)	3% (inactive)	8% (inactive)	34.5% (inactive)
CCOC(=O)/C(=C\c1ccc2ccccc2c1)P(=O)(OCC)OCC	-3% (inactive)	59% (inactive)	78.2% (active)	3% (inactive)	81% (active)	79.5% (active)	9% (inactive)	66% (inactive)	72% (active)	30% (inactive)	69% (inactive)	65.4% (inactive)	29% (inactive)	88% (active)	74% (active)	17% (inactive)	88% (active)	59.3% (inactive)
O=C(c1ccccc1)C(Br)C(Br)c1ccccc1 (stereo not drawn)	31% (inactive)	96% (active)	97.7% (active)	27% (inactive)	98% (active)	98.8% (active)	38% (inactive)	97% (active)	43.2% (inactive)	18% (inactive)	84% (active)	39.8% (inactive)	22% (inactive)	97% (active)	98.8% (active)	43% (inactive)	95% (active)	97.2% (active)
O=C(CCl)N(c1ccccc1)c1ccccc1	5% (inactive)	59% (inactive)	89.7% (active)	3% (inactive)	59% (inactive)	90.2% (active)	1% (inactive)	54% (inactive)	91.8% (active)	1% (inactive)	39% (inactive)	68.5% (inactive)	8% (inactive)	63% (inactive)	86.5% (active)	2% (inactive)	73% (active)	92.8% (active)
COc1cc(N(CCC#N)CCC#N)ccc1/C(N=Nc1ccc(C(=O)O)cc1)=N/NC(=O)c1cc(Br)ccc1O	9% (inactive)	26% (inactive)	74.8% (active)	12% (inactive)	24% (inactive)	62.1% (inactive)	-13% (inactive)	20% (inactive)	25.7% (inactive)	6% (inactive)	12% (inactive)	34% (inactive)	14% (inactive)	40% (inactive)	59.2% (inactive)	8% (inactive)	21% (inactive)	50.3% (inactive)

Reference: PubChem BioAssay (NCI)
